# High-throughput results: PubChem, National Center for Advancing Translational Sciences (NCATS)
# This is a sample that favours compounds with a hit; in the whole collection about 19% have one here.
# IL1B secr inh: inhibitors of inflammasome signaling (IL-1 beta secretion) | activity change, % at 57.5 µM | hit rate 4.7% among 360,000 | THP-1 LPS/ATP IL-1B secretion, AlphaLISA, 16 h; active compounds read low; in the data active means activity change below about -50%; inconclusive means mostly about -30% to -49%
#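 THP-1 cells pretreated 1 hr with compounds (up to 57.5 uM final), then stimulated with LPS (250 ng/mL final) plus ATP (1.25 mM final); secreted IL-1B measured by AlphaLISA after 16 hr, decreased signal indicating inhibition.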
# TDP1 cell noCPT: qHTS for Inhibitors of human tyrosyl-DNA phosphodiesterase 1 (TDP1): qHTS in cells in absence of CPT; hit rate 15% among 420,000; AID 686978, 2013; DT40 Tdp1-/- hTDP1 cells, no CPT, ATP luminescence, 48 h; Potency, µM (titrated, usually from 46.2 µM), without a hit: at the top dose activity change, negative = growth inhibition, hits mostly inhibitors; further: potency means the concentration at half of the fitted maximal effect; nearly all actives have a fitted effect of over 55% in size
#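 Camptothecin absent (DMSO only). Human TDP1-complemented DT40 knockout cells, 400 cells/well, 37 °C for minimum 48 hr; ATP measured via CellTiter-Glo, 30 min dark incubation, luminescence.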
# HT1080NT lethal: kills 2HG-producing HT-1080-NT fibrosarcoma cells; Potency, µM (series often up to 46.1 µM), without a hit: top-dose activity, negative = less viability, most hits filed as cytotoxic; HT-1080-NT fibrosarcoma viability, CellTiter-Glo ATP luminescence, 48 h; AID 686970; hit rate 1.6% among 360,000;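 further: NT is the 2HG producing partner of a matched IDH1 knockdown line; potency means the concentration at half of the fitted maximal effect; 0% = DMSO-treated cells and -100% = media-only wells without cells; nearly all actives have a fitted effect of over 55% in size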
#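 HT-1080-NT fibrosarcoma cells (2HG-overproducing), 750 cells/well in RPMI with 5% FBS, dosed after 2 h and incubated 48 h at 37C. CellTiter-Glo luminescence normalized to DMSO and no-cell wells; concentration-response curves fitted and classed.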
# TDP1 cell CPT: growth inhibition of DT40 Tdp1-/-;hTDP1 cells with camptothecin (screen for TDP1 inhibitors); chicken DT40 Tdp1-/-;hTDP1 cells + 20 nM CPT, ATP luminescence, 48 h; Potency, µM (series often up to 46.2 µM), for inactives: at the highest dose activity change, negative = growth inhibition, hits mostly inhibitors; hit rate 12% among 420,000; further: potency means the concentration at half of the fitted maximal effect; nearly all actives have a fitted effect of over 55% in size
#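 Cell growth measured by CellTiter-Glo luminescence after a minimum 48 h, 37 C compound exposure with 20 nM CPT in Tdp1-knockout DT40 cells stably expressing hTDP1, seeded 400/well; qHTS titration format.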
# HT1080 IDH1KD tx: toxicity to HT-1080 IDH1 knockdown cells (counter line); Potency, µM (doses to about 46.1 µM), without a hit: at the highest dose activity, negative = toxicity, actives largely listed as cytotoxic; HT-1080 IDH1 knockdown viability, ATP luminescence, 48 h; hit rate 2% among 360,000;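 further: potency means the concentration at half of the fitted maximal effect; 0% = DMSO wells and -100% = cell-free medium wells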
#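 Knockdown cells (IDH1KD HT-1080) received compounds 2 h after plating at 750 cells/well and were kept 48 h at 37 °C in 5% FBS RPMI. A CellTiter-Glo luminescence read gave % activity for curve fitting.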
# Active calls of the source: *; i = inactive; ? = inconclusive; / = no result given; [ ] = remark or other dose. Unless noted, the call rests on the fitted dose curve; in most records, active means well fitted curve in the direction sought with a large enough effect; inconclusive means small, poorly fitted or top-dose-only effect, or another doubt; inactive means no such curve, though single readings can be large; an effect the other way counts as inactive or inconclusive. Unless noted, on the % scale 0 is the no-effect control and ±100 the full control effect.
SMILES,IL1B secr inh,TDP1 cell noCPT,HT1080NT lethal,TDP1 cell CPT,HT1080 IDH1KD tx
O=C(NC(C(=O)N/N=C/c1c2ccccc2cc2ccccc12)c1n[nH]c(=O)c2ccccc12)c1ccccc1 (stereo unspecified),?,10µM*,-3%,8.2µM*,-4%
CCC(NC(=S)NCc1ccc(F)cc1)c1ccc(C(C)C)cc1 (stereo unspecified),-10,?,?,?,?
O=[N+]([O-])c1ccccc1SN(Cc1ccccc1)c1ccccn1,?,15µM*,-3%,?,-3%
C[C@H]1CN([C@@H](C)CO)C(=O)CCCn2nncc2CO[C@H]1CN(C)S(=O)(=O)c1ccc2ccccc2c1,-11,23µM*,6%,?,0%
O=C(CCN1N=C(c2ccccc2)CCC1=O)NC1CCCCC1,-51*,-5%,3%,-17%,4%
c1ccc(-c2csc(NNC3=NCCCCC3)n2)cc1,-13,1.8µM*,?,2.1µM*,?
Cc1ccsc1-c1nc(C(N)=O)c2[nH]c(=O)n(-c3ccc(Cl)cc3)c2n1,-21,4.1µM*,3%,5.8µM*,-2%
O=S1(=O)CC(N2CCN(CC3CC3)CC2)CN1CCc1ccccc1 (stereo unspecified),14,?,23%,-20%,23%
COc1cccc(C(=O)Nc2ccccc2C(=O)OCc2cc(=O)n3nc(C4CC4)sc3n2)c1,/,-2%,/,4%,/
COc1ccc(C(=O)Nc2ccc(-c3nc4ncccc4o3)cc2)cc1,/,-2%,/,-14%,/
CCCCn1c(=O)[nH]c(=O)c2c1nc(-c1ccccc1OC(F)F)n2C,26,-29%,3%,3%,-15%
COc1ccc(N(C(C)C(=O)N2CCC(Cc3ccccc3)CC2)S(C)(=O)=O)cc1 (stereo unspecified),-1,8.2µM*,-2%,6.5µM*,-22%
CC(C)CCNc1nc(Nc2ccccc2)c2cnn(C)c2n1,/,23µM*,/,23µM*,/
CC1CCOC(c2coc3ccccc3c2=O)O1 (stereo unspecified),-4,-10%,-23%,-4%,-20%
CC1CCCC(NC(=O)Cn2c(Cl)nc3c2c(=O)n(C)c(=O)n3C)C1C (stereo unspecified),31,21µM*,-9%,?,0%
O=C(NC(=S)Nc1ccc(S(=O)(=O)N2CCCC2)cc1)c1cccs1,-19,?,0%,?,1%
Cc1[nH]nc2c1C(CCc1ccccc1)C(C#N)=C(N)O2 (stereo unspecified),9,-7%,19%,-11%,12%
COc1ccc(OCC(=O)Nc2ccc(N3CCN(C(=O)c4ccccc4)CC3)c(Cl)c2)cc1,i,12µM*,-14%,?,-9%
O=C(c1ccc(F)cc1Cl)N(c1ccccn1)C1CCCCC1,4,15µM*,0%,18µM*,1%
O=C(c1ccc2c(=O)n(Cc3ccccc3)c(=S)[nH]c2c1)N1CCCC1,36,?,-1%,-22%,-8%
CCSc1ccc(C(=O)Nc2ccc(Br)cn2)cc1[N+](=O)[O-],-28,?,-17%,-9%,-9%
CCNc1nc(CN2CCCCC2)nc2scc(-c3ccccc3)c12,-91*,16µM*,-24%,12µM*,?
COC(=O)CSc1nc(C)cc(Oc2ccccc2)n1,10,-17%,-10%,0%,-6%
Cc1ccc(CSc2ccc(S(=O)(=O)N3CCCC3)cn2)cc1,-1,-24%,-4%,-13%,-1%
